Records with an inconclusive call do not appear. Active and inactive are the calls of the source. How the source made its calls: active means hit-call score of the fitted dose curve at least 0.9, where 1 is the maximum; inconclusive means response in the unintended direction; inactive means score below 0.9.
What was measured:
[1] = biological target: Estrogen receptor (Homo sapiens) (UniProt P03372); test: OT_ER_ERaERa_1440: Odyssey Thera (OT) 24-hour HEK293T Protein-Complementation Assay for Estrogen Receptor-alpha/-alpha Homodimer (AID 2283349);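 further: hits raise fluorescence above DMSO for agonists and antagonists alike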
Summary of the method: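 Cells (HEK293T) carrying the fragment-tagged ERα LBD (aa 310-547) pair are treated with chemical for 24 hours. Nuclear and/or cytoplasmic fluorescence is then quantified on a laser scanning cytometer. Activity is scored as signal gain against DMSO.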

[2] = biological target: Estrogen receptor (Homo sapiens) (UniProt P03372); test: OT_ER_ERaERa_0480: Odyssey Thera (OT) 8-hour HEK293T Protein-Complementation Assay for Estrogen Receptor-alpha/-alpha Homodimer (AID 2283351);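 further: rise in fluorescence from reassembled reporter fragments on ERα LBD homodimer in nucleus or whole cell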
Summary of the method: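 Cells were treated for 8 hours, then imaged on a laser scanning plate cytometer. Complementation of reporter fragments fused to the human ERα ligand-binding domain (residues 310-547) in HEK293T gave fluorescence, and gain of signal over vehicle was fitted.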

[3] = biological target: Estrogen receptor (Homo sapiens) + Estrogen receptor beta (Homo sapiens) (UniProt P03372+Q92731); test: OT_ER_ERaERb_0480: Odyssey Thera (OT) 8-hour HEK293T Protein-Complementation Assay for Estrogen Receptor-alpha/-beta Heterodimer (AID 2283352)
Summary of the method: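 Compound added to HEK293T cells carrying split-reporter-tagged ER-alpha and ER-beta LBDs, incubated 8 hours, then imaged by laser scanning cytometer. Signal rise in nucleus, or nucleus and cytoplasm, over vehicle was fitted in the positive direction.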

[4] = biological target: Androgen Receptor/SRC-1 Co-activator, AR (gene 367) (UniProt P10275); test: OT_AR_ARSRC1_0960: Odyssey Thera (OT) 16-hour HEK293T Protein-Complementation Assay for Androgen Receptor/SRC-1 Co-activator (AID 2283353);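 further: actives raise the signal above DMSO so potency reflects increased AR and SRC-1 complex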
Summary of the method: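 Stable HEK293T line carries AR and SRC-1 each linked to a Venus fragment; chemicals are applied for 16 h, cells imaged at two wavelengths, and the 488 nm nucleus/cytoplasm ratio is taken as the signal, rising relative to DMSO.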

Chain of Androgen Receptor/SRC-1 Co-activator, AR (gene 367) (P10275 whole entry, looked up, the tested form may be a part): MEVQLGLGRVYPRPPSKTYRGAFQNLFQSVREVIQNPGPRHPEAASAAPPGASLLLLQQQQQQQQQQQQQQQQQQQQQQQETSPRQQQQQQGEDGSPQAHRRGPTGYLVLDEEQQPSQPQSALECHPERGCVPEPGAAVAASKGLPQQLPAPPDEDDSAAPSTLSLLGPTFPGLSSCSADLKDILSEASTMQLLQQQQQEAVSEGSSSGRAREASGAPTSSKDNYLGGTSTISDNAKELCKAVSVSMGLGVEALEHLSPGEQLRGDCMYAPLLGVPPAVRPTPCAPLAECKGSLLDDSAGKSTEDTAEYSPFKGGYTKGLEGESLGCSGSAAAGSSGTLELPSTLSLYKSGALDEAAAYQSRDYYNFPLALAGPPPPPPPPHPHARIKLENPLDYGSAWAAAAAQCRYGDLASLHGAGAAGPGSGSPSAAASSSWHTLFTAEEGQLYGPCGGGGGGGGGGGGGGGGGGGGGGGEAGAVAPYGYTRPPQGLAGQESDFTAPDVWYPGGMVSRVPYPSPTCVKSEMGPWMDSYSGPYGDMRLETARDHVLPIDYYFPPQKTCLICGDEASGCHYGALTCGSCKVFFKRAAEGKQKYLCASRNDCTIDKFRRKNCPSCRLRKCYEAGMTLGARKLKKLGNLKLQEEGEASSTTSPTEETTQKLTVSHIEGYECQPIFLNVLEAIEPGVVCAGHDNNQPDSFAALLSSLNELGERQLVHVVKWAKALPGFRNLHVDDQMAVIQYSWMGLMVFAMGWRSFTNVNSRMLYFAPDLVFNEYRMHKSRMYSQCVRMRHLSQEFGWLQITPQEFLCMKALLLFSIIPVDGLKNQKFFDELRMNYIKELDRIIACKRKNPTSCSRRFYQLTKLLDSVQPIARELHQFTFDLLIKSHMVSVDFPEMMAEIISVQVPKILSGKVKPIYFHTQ
Chain of Estrogen receptor (Homo sapiens) + Estrogen receptor beta (Homo sapiens) (P03372 whole entry, looked up): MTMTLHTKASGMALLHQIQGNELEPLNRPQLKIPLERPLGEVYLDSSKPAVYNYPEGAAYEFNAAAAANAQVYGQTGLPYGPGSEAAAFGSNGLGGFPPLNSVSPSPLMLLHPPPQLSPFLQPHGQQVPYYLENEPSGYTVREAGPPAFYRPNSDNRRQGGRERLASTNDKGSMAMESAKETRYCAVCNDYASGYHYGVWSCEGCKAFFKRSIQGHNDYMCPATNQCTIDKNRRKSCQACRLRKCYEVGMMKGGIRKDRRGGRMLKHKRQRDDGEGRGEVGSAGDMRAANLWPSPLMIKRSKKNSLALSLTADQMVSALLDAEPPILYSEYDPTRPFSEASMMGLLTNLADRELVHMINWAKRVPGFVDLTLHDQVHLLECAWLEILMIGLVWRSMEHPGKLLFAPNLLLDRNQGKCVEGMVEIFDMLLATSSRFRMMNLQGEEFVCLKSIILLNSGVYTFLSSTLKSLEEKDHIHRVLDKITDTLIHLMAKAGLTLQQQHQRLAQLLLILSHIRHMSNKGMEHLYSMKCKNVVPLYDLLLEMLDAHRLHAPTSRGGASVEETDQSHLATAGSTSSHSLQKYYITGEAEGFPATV
Chain of Estrogen receptor (Homo sapiens) + Estrogen receptor beta (Homo sapiens) (Q92731 whole entry, looked up): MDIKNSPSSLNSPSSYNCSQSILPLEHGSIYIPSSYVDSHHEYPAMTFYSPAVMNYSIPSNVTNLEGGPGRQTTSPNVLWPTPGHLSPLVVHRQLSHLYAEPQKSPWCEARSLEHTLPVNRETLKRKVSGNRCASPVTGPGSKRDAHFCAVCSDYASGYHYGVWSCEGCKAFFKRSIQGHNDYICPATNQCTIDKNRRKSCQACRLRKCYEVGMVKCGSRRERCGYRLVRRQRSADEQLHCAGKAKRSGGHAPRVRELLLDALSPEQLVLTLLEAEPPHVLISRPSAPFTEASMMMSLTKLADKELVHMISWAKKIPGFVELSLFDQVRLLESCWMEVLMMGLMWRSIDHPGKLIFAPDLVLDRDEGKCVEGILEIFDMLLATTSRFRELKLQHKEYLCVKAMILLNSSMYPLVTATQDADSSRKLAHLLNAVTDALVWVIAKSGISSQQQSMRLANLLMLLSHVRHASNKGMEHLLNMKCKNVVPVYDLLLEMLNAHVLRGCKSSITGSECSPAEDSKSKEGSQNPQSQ
Chain of Estrogen receptor (Homo sapiens) (P03372 whole entry, looked up, the tested form may be a part): as the sequence (P03372 whole entry, looked up) above

Row | SMILES | outcome [1] | outcome [2] | AC50 [3] | outcome [4] | AC50 [1] | outcome [3]
1 | C1CCC(SSC2CCCCC2)CC1 | inactive | inactive | 50 µM (active) | – | – | –
2 | Cc1ccccc1Cl | inactive | inactive | – | inactive | – | –
3 | CNC(=O)[C@H]1O[C@@H](n2cnc3c(NCc4cc(Cl)ccc4OCc4cc(C)no4)ncnc32)[C@H](O)[C@@H]1N | – | inactive | – | inactive | 11.9 µM (active) | inactive
4 | CCCCCCCCCCO | inactive | inactive | – | – | – | inactive
5 | Nc1nc(N)c2nc(CNc3ccc(C(=O)N[C@@H](CCC(=O)O)C(=O)O)cc3)cnc2n1 | inactive | inactive | – | – | – | inactive
6 | CCCCCC(=O)O | inactive | inactive | – | inactive | – | inactive

Reference: PubChem BioAssay (EPA / NIEHS)
